Source: PubChem BioAssay (National Center for Advancing Translational Sciences (NCATS))
Only some compounds are listed: those with a hit (about 17% of all), similar ones and a draw of the others.
DT40 TDP1 CPT – qHTS for Inhibitors of human tyrosyl-DNA phosphodiesterase 1 (TDP1): qHTS in cells in presence of CPT | Potency, µM (top dose mostly 46.2 µM), for the others: top-dose activity change, negative = growth inhibition, most hits filed as inhibitors | 420,000 compounds, 12% hits | chicken DT40 Tdp1-/-;hTDP1 cells + 20 nM CPT, ATP luminescence, 48 h | AID 686979, 2013; note: % is set by controls: 0 for no effect and ±100 for the full control effect; nearly all actives have a fitted effect of over 55% in size
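Chicken DT40 Tdp1-/- cells stably complemented with human TDP1 were seeded at 400 cells/well in medium containing 20 nM camptothecin, exposed to pin-transferred compounds, and grown at 37 °C for at least 48 hr. Viability was read as ATP luminescence.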
HT1080-NT tox – qHTS for induction of synthetic lethality in tumor cells producing 2HG: qHTS for the HT-1080-NT fibrosarcoma cell line. HT-1080-NT fibrosarcoma viability, CellTiter-Glo ATP luminescence, 48 h. Potency, µM (series often up to 46.1 µM), for the others: at the top dose activity, negative = less viability, actives largely listed as cytotoxic. 360,000 compounds, 1.6% hits. AID 686970, 2013;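 note: NT is the 2HG producing partner of a matched IDH1 knockdown line; 0% = DMSO-treated cells and -100% = media-only wells without cells; nearly all actives have a fitted effect of over 55% in size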
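Fibrosarcoma NT cells, 750 per well in 5% FBS RPMI, were exposed to compound for 48 hours. Viability: CellTiter-Glo luminescence.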
TGFb SMAD3 inh – qHTS for Inhibitors of TGF-b. 410,000 compounds, 1.2% hits. Potency, µM (top dose mostly 46.1 µM), for inactives: at the top dose activity, negative = inhibition, actives largely listed as inhibitors. HepG2 CAGA-GFP TGF-b/SMAD3 reporter, GFP fluorescence, 18 h; TGF-beta stimulated, 500 pg/mL final; note: % is set by controls: 0 for no effect and ±100 for the full control effect; nearly all actives have a fitted effect of over 65% in size
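Read-out: total well GFP (ex488/em500-530) summed from mean per-cell fluorescence. Cells: HEPG2 CAGA-GFP, 1% FBS DMEM, 18 h at 37 degrees C with 500 pg/mL final TGF-beta. Unstimulated wells served as the full-inhibition control; stimulated DMSO wells = 0%.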
TDP1 cell noCPT – qHTS for Inhibitors of human tyrosyl-DNA phosphodiesterase 1 (TDP1): qHTS in cells in absence of CPT; 420,000 compounds, 15% hits; Potency, µM (highest dose often 46.2 µM), inactives show at the top dose activity change, negative = growth inhibition, actives largely listed as inhibitors; DT40 Tdp1-/- hTDP1 cells, no CPT, ATP luminescence, 48 h; note: % is set by controls: 0 for no effect and ±100 for the full control effect; nearly all actives have a fitted effect of over 55% in size
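Growth of hTDP1-complemented DT40 Tdp1-knockout cells is measured by ATP luminescence after at least 48 hr compound exposure at 37 °C, with DMSO substituting for the 20 nM CPT used in the parallel screen.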
HepG2 viability – qHTS for Inhibitors of TGF-b: Cytotox Counterscreen. HepG2 CAGA-GFP viability, ATP luminescence, 18 h. Potency, µM (top dose mostly 46.1 µM), for inactives: at the top dose activity change, negative = cytotoxicity, most hits filed as cytotoxic. 410,000 compounds, 0.76% hits
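CellTiter-Glo luminescence gave cytotoxicity after 18 hours at 37 degrees C. The cells were HepG2 CAGA-GFP in 1% FBS DMEM, stimulated with 500 pg/mL TGF-beta after compound addition. %Activity was normalised to no-cell wells (complete cell-killing) and DMSO (no toxicity), and curves were fitted and classified.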
HT1080 IDH1KD tx – qHTS for induction of synthetic lethality in tumor cells producing 2HG: qHTS for the HT-1080-IDH1KD cell line; Potency, µM (top dose mostly 46.1 µM), for the others: at the top dose activity, negative = toxicity, most hits filed as cytotoxic; HT-1080 IDH1 knockdown viability, ATP luminescence, 48 h; AID 686971, 2013; 360,000 compounds, 2% hits;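 note: 0% = DMSO wells and -100% = cell-free medium wells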
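Cytotoxicity counter-line: IDH1KD HT-1080, 48 h, CellTiter-Glo. Curves classed by r2, magnitude and activity.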
Starred values were filed as active, the others as inactive; ? = inconclusive; . = not tested or not shown; ! = a repeat was not active; [ ] = another dose, or the depositor's remark. Calls come from the whole dose curve; as a rule, active = well fitted curve in the direction sought with a large enough effect; inconclusive = small, poorly fitted or top-dose-only effect, or another doubt; inactive = no such curve, though single readings can be large; an effect the other way counts as inactive or inconclusive. Potency is the fitted concentration of half-maximal effect.

SMILES	DT40 TDP1 CPT	HT1080-NT tox	TGFb SMAD3 inh	TDP1 cell noCPT	HepG2 viability	HT1080 IDH1KD tx
CCc1nc2c(OCC3CCCCC3)cccn2c1N(C)C(=O)c1ccc(C)cc1	21µM*	?	?	15µM*	-41%	?
CC(C(=O)NCCSCc1cccc(Cl)c1)N(c1ccccc1)S(C)(=O)=O (stereo not drawn)	21µM*!	-15%	13%	13µM*!	-1%	-1%
CC(NC(=O)COC(=O)Cc1ccc(-c2ccccc2)cc1)c1ccccc1 (stereo not drawn)	?	12%	-1%	4%	0%	11%
COc1ccc2c(c1)CCCN2C(N)=Nc1ccc(Cl)cc1	?	-23%	-11%	23µM*	-20%	?
CCOc1ccc(C(=O)n2cc(C(=O)OC)c3ccccc32)cc1OCC	?	6%	-1%	?	17%	2%
O=C(CCS(=O)(=O)c1nc(-c2ccc3c(c2)OCO3)cc(C(F)(F)F)n1)Nc1ccc(Br)cc1	4.1µM*	.	?	3.3µM*	-105%	.
O=C1O[C@H]2[C@H](O)[C@@H]1OC(O)[C@H]2O (stereo partly drawn)	-5%	.	.	2%	.	.
NS(=O)(=O)c1cccc(NC(=O)c2cccc3c(Br)cccc23)c1	-4%	-4%	-1%	4%	0%	-19%
COc1ccc(-c2nc3cnc(N(C)C)nc3n(CCC#N)c2=O)cc1	-18%	.	.	6%	.	.
CCOC(=O)C1=C(N)Oc2cc(O)ccc2C1c1cccc([N+](=O)[O-])c1 (stereo not drawn)	?	7.3µM*	-24%	16µM*	5%	5.8µM*
C[C@H](CO)N1C[C@H](C)[C@@H](CN(C)C(=O)Nc2ccc(C(F)(F)F)cc2)Oc2c(NC(=O)Nc3ccccc3)cccc2C1=O	?	?	?	?	-44%	-23%
Cc1ccc(S(=O)(=O)CCc2nnc(NC(=O)CCl)s2)cc1C	15µM*	?	-23%	13µM*	-45%	15µM*
COCCCn1c(SCC(=O)Nc2ccccc2OC)nc2c(sc3ccccc32)c1=O	23µM*	.	?	26µM*	6%	.
O=C(Cc1ccccc1)Nc1nnc2n1CCS2	-19%	.	9%	-8%	-3%	.
COc1ccc(CCNC(=O)c2cc3c(=O)n4ccccc4nc3n(CC3CCCO3)c2=N)cc1 (stereo not drawn)	21µM*	2%	2%	26µM*	-21%	4%
Cc1cc(Cl)ccc1OCCSc1nnc(-c2cccs2)o1	-1%	.	?	?	1%	.
CN1/C(=C/C(=S)NC(=O)C2CCC2)C(C)(C)c2ccccc21	16µM*	-13%	8%	18µM*	21%	-22%
COc1cc(C(=O)N2CCN(S(=O)(=O)c3ccc(C)cc3)CC2)ccc1OCC(=O)N1CCOCC1	2%	2%	-21%	-8%	-21%	9%
O=C(c1ccc(S(=O)(=O)N2CCc3ccccc3C2)cc1)N1CCCCC1	?	-4%	-21%	26µM*	-13%	-4%
COc1ccc(N2CCN(C(CNC(=O)c3ccc4c(c3)OCO4)c3ccco3)CC2)cc1 (stereo not drawn)	?	-12%	1%	?	-1%	-14%
COc1ccc(S(=O)(=O)N2CCCOC2CNC(=O)C(=O)NCCc2ccco2)cc1 (stereo not drawn)	-1%	4%	-17%	-8%	-15%	11%
COC(=O)CC(=O)CSc1nc2cc(C(=O)NC(C)C)ccc2c(=O)n1CCc1ccccc1	?	.	-26%	23µM*	-5%	.
C[C@@H]1CN([C@@H](C)CO)C(=O)c2cc(Br)cnc2O[C@H]1CN(C)C(=O)NC1CCCC1	-7%	14%	-16%	-2%	-2%	11%
Cc1c(Br)c([N+](=O)[O-])nn1CC(=O)Nc1ccc(C(C)C)cc1	?	-28%	?	?	-27%	23µM*
Cc1cccc(CNC(=O)CN2CC(C)Sc3ccccc32)c1 (stereo not drawn)	.	.	-4%	.	-33%	.
SMILES	DT40 TDP1 CPT	HT1080-NT tox	TGFb SMAD3 inh	TDP1 cell noCPT	HepG2 viability	HT1080 IDH1KD tx
Cc1cc(/C=C2/C(=N)N3C(c4ccccc4)=CSC3=NC2=O)c(C)n1-c1ccccc1	13µM*	0%	13%	13µM*	18%	4%
Cc1ccc(C(=O)NCCN(C)C)c(C)c1	-1%	6%	-7%	-14%	-2%	9%
Cc1[nH][nH]c(=O)c1C(c1c(C)[nH][nH]c1=O)c1cn(Cc2ccc(F)cc2)c2ccccc12	6.5µM*	-29%	-3%	5.2µM*	-21%	?
O=C1OC(c2ccccc2)(c2ccc3cc(O)ccc3c2)c2ccccc21 (stereo not drawn)	21µM*	13µM*	?	?	-182%	26µM*
CCC(CO)Oc1cc(NC(=O)c2ccccc2Cl)c2ncn(C(C)C)c2c1 (stereo not drawn)	-22%	-4%	4%	-12%	-18%	-4%
COc1ccc(C(=O)N2CCN(c3c(C)cccc3C)CC2)cc1OC	23µM*	-2%	-19%	?	-25%	-6%
Cc1ccc(CC(=O)Nc2ccncc2)cc1	5.8µM*	-13%	-13%	4.6µM*	-11%	-9%
COc1ccc(NC(C)=O)cc1NC(=O)CN1CCN(CC(=O)Nc2ccccc2Cl)CC1	?	-3%	-13%	21µM*	-22%	0%
COc1ccc2c(c1)OC(C)CN(CCC(=O)NCC1OCCc3ccccc31)C2 (stereo not drawn)	12%[9.04 µM]	.	.	-9%	.	.
